Reference: PubChem BioAssay (NCI)
Compounds without any hit were thinned out: in the full panel of roughly 83,000, 20% have a hit.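 Plates (96-well) were seeded with cells, treated with compound at one concentration, and incubated for 48 hours before percent growth was determined.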 Values without a mark were called inactive. Activity calls are given as the source filed them. The calls were made as follows: active = growth percent below 10; inactive = the rest.

Key:
Assay in all cases: NCI-60 one-dose screen, 48 h (100 = growth as untreated, 0 = no growth, -100 = all killed)
Settings in all cases: 10 µM unless noted
SR leukemia = system: SR leukemia
RPMI-8226 leukemia = system: RPMI-8226 leukemia
OVCAR-8 ovarian = system: OVCAR-8 ovarian
OVCAR-5 ovarian = system: OVCAR-5 ovarian
OVCAR-4 ovarian = system: OVCAR-4 ovarian
SK-OV-3 ovarian = system: SK-OV-3 ovarian
IGROV1 ovarian = system: IGROV1 ovarian
OVCAR-3 ovarian = system: OVCAR-3 ovarian
HS 578T breast = system: HS 578T breast
NCI/ADR-RES ovarian = system: NCI/ADR-RES ovarian
T-47D breast = system: T-47D breast
BT-549 breast = system: BT-549 breast
MDA-MB-435 melanoma = system: MDA-MB-435 melanoma
SW-620 colon = system: SW-620 colon
MCF7 breast = system: MCF7 breast
HCT-116 colon = system: HCT-116 colon
HCC-2998 colon = system: HCC-2998 colon
KM12 colon = system: KM12 colon

| SMILES | growth (SR leukemia) | growth (RPMI-8226 leukemia) | growth (OVCAR-8 ovarian) | growth (OVCAR-5 ovarian) [%] | growth (OVCAR-4 ovarian) | growth (SK-OV-3 ovarian) | growth (IGROV1 ovarian) | growth (OVCAR-3 ovarian) | growth (HS 578T breast) | growth (NCI/ADR-RES ovarian) | growth (T-47D breast) | growth (BT-549 breast) | growth (MDA-MB-435 melanoma) | growth (SW-620 colon) | growth (MCF7 breast) | growth (HCT-116 colon) | growth (HCC-2998 colon) | growth (KM12 colon) |
| --- | --- | --- | --- | --- | --- | --- | --- | --- | --- | --- | --- | --- | --- | --- | --- | --- | --- | --- |
| CN(Cc1cc(Br)cc(Br)c1O)Cc1cc(Br)cc(Br)c1O | 33.8% | 27.6% | 16.6% | 68.9 | 15.7% | 56.4% | 29.9% | 4.97% (active) | 58.9% | 9.38% (active) | 42.6% | 57.8% | 52.6% | 24.5% | 17.7% | 7.44% (active) | 38.7% | 42.5% |
| CC[N+]1(CC)CC[N+]2(CCCC(C)CC2)CC1 (stereo not drawn) | 106% | 99.9% | 105% | 94.8 | 111% | 104% | 95.6% | 111% | 107% | 111% | 103% | 113% | 110% | 103% | 96% | 104% | 99.9% | 104% |
| [2H]C([2H])([2H])Oc1ccc(F)cc1/C=C/C(=O)/C=C(O)/C=C/c1cc(F)ccc1OC([2H])([2H])[2H] | 69.4% | 90% | 88.8% | 111 | 84.3% | 104% | 105% | 95.6% | 104% | 89.9% | 73.5% | 93.3% | 84.5% | 102% | 70% | 83.9% | 105% | 98.4% |
| CCOc1ccc(-n2nc(C(=O)NCc3ccccc3OC)nc2-c2cc(OC)c(OC)c(OC)c2)cc1 | 35.9% | 26.9% | 43.7% | 74.2 | 23.4% | 67.1% | 43.7% | 49.4% | 55.1% | 27.8% | 17% | 33.9% | 22.1% | 58% | 22.1% | 25.3% | 57.5% | 33.8% |
| CCN1CCN(c2cc(C)nc(N(CCNc3ccnc4cc(Cl)ccc34)Cc3ccc4c(c3)OCO4)n2)CC1 | -44.9% (active) | -19.3% (active) | 3.09% (active) | 40.5 | 19.8% | -16.2% (active) | 10.2% | -55.8% (active) | 30% | -13.9% (active) | -62.1% (active) | 36.4% | -66.3% (active) | 0.855% (active) | -37.3% (active) | -23.2% (active) | -46% (active) | 5.74% (active) |
| O=C(O)/C=C/C(=O)Nc1cccc(Cn2nnc3cc(Cl)c(Cl)cc32)c1 | 93.8% | 104% | 99.6% | 100 | 108% | 90.1% | 94.1% | 101% | 88% | 106% | 93.2% | 80.1% | 106% | 96.3% | 89% | 96.9% | 112% | 109% |
| O=C(O)[C@@H](Cc1ccc2ccccc2c1)NC(=O)n1c2ccccc2c2ccccc21 | 25.7% | 9.9% (active) | 21.2% | 37.6 | 43.9% | 39.7% | 29.6% | 6% (active) | 17.4% | 7.01% (active) | 70.7% | 11.3% | -53% (active) | 27.3% | 17.1% | 9.76% (active) | 21.4% | 18.5% |
| O=C1/C(=C2\SC(=S)N(C3CC3)C2=O)SC(=S)N1C1CC1 | 105% | 102% | 103% | 98.5 | 97.2% | 109% | 95.5% | 107% | 97.4% | 102% | 94.6% | 97.5% | 103% | 98.4% | 91.6% | 100% | 102% | 101% |
| COc1ccc(Cn2cc(C(=O)N=Nc3c(O)[nH]c4c(C)cccc34)nn2)cc1 | 76.6% | 90% | 67.6% | 93.6 | -28.2% (active) | 110% | 84.8% | 46.7% | 84.1% | 71.2% | 81% | 103% | 82% | 57.5% | 84.9% | 7.11% (active) | 101% | 95.6% |
| COc1ccc(/C=C/C(=O)c2cc(OC)c(OC)c(OC)c2)cc1OCC(=O)Nc1nc2ccc(OC(F)(F)F)cc2s1 | 11.6% | 6.47% (active) | 3.67% (active) | 96.3 | -7.18% (active) | -11.8% (active) | -1.97% (active) | -77.3% (active) | -20.8% (active) | -13.5% (active) | 24.3% | 25.7% | -51.3% (active) | 6.16% (active) | 4.06% (active) | -75.5% (active) | 90.6% | -14.3% (active) |
| C/C(Cc1ccc(Cl)cc1)=C(\c1ccc(OCCCN(C)C)cc1)c1ccc(OC(=O)Cc2ccccc2)cc1 | 77.3% | 105% | 113% | 105 | 107% | 85.6% | 106% | 101% | 105% | 103% | 71.3% | 117% | 107% | 108% | 57.9% | 104% | 107% | 94.7% |
| CCc1ccc(CCC(=O)Nc2ncc(Cc3cc(Cl)ccc3Cl)s2)o1 | 15.3% | 12.3% | 19.2% | 24.5 | 50.3% | 34% | 23.5% | -2.36% (active) | 7.65% (active) | -3.44% (active) | 44% | 36.4% | -42.6% (active) | 24.1% | 14% | 17.5% | 19.7% | 20.3% |
| CC1=C2[C@@H](CC1)[C@]1(C)O[C@@](C3CCCCC3)(C[C@H]1OC(=O)CO)[C@H]2OC(=O)/C=C/c1ccccc1 | 52.1% | 58.5% | 5.17% (active) | 88.8 | 92.9% | 86% | 85.1% | 85% | -15.2% (active) | -2.43% (active) | 46.1% | -1.1% (active) | 95.9% | 86.5% | 57.6% | 76.3% | 81.8% | 79.6% |
| CCCCCCCCCCCCCOC(=O)c1c(C)[nH]c(/C=C2\N=C(c3ccc[nH]3)C=C2OC)c1C | -10.8% (active) | 11.2% | 18.3% | 44 | 55.8% | 47.4% | 22% | 11.3% | 18% | 22.5% | 27.2% | 51.5% | 19.2% | 3.08% (active) | 12.2% | 11.3% | 22.8% | 12.7% |
| COC(=O)CC[C@@H]1O[C@@H](c2ccc(F)cc2)[C@@H](O)[C@H]1O | 96.6% | 101% | 112% | 90.2 | 115% | 101% | 113% | 104% | 94.1% | 104% | 104% | 105% | 98.4% | 101% | 96% | 89.3% | 99.6% | 99.7% |
| CCOC(=O)c1cnc2c(N=Nc3ccc(OC)cc3)c(N)nn2c1N | 112% | 104% | 102% | 110 | 111% | 108% | 93.7% | 113% | 104% | 98.9% | 104% | 120% | 95% | 101% | 85.9% | 101% | 106% | 99.6% |
